High-throughput results (PubChem)
SRC2 inh – inhibits human steroid receptor coactivator 2; Q15596; HEK293 GAL4-SRC2 luciferase reporter, luminescence; inhibition, % at 9 µM; actives 0.17% (n = 370,000);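 active = inhibition above the mean inhibition of all tested compounds plus 3 SD, set per campaign, cut at about 52% in these data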;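 note: 0% = DMSO treated cells and 100% = cells given Gossypol at 36 µM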
COUP-TFII inh – inhibitors of human COUP-TFII (NR2F2) | inhibition, % at 8.6 µM | HEK293T NGFI-A luciferase reporter, luminescence | AID 686940 | actives 0.7% (n = 370,000);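 active = inhibition above a per-plate cutoff, mean inhibition of test wells between control levels plus 3 SD, cut at about 38% in these data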;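 note: cells cotransfected with COUP-TFII expression vector driving the NGFI-A reporter; 0% = median of COUP-TF2 test wells and 100% = reporter-only cells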
NR5A2 inv ag – suppresses constitutive activity of human LRH-1; O00482; HEK293T StAR-luciferase reporter, LRH-1 transfected, 24 h; inhibition, % at 3.6 µM; actives 0.13% (n = 360,000); AID 602396;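 active = inhibition above the mean inhibition of all tested compounds plus 3 SD, cut at about 73% in these data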;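 note: 0% = DMSO wells and 100% = reporter-only cells lacking LRH-1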
Target sequence (O00482 whole entry, looked up): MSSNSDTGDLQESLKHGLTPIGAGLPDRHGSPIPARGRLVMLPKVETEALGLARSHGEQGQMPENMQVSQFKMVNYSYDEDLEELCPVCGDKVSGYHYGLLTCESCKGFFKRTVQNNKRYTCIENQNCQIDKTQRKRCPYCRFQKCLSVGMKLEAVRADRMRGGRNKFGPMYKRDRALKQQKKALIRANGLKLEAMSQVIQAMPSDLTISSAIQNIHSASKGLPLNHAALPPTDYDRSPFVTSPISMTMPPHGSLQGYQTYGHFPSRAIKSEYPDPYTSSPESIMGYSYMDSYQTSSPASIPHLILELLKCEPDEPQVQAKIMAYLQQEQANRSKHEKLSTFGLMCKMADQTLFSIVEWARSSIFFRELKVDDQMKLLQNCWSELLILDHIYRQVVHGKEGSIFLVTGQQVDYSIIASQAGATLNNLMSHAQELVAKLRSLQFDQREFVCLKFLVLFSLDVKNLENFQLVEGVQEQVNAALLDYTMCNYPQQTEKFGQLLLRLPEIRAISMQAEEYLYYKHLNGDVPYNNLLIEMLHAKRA
SRC1 inh – human NCOA1 inhibition | Q15788 | actives 0.12% (n = 360,000) | inhibition, % at 3.6 µM | HEK293 GAL4-SRC1 luciferase reporter, luminescence | AID 588354;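 active = inhibition above the campaign mean plus 3 SD, with each screening campaign given its own cutoff, cut at about 60% in these data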;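 note: 0% = DMSO treated cells and 100% = gossypol at 36 µM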
NCOA3 inh – inhibits human SRC3 coactivator; actives 0.17% (n = 360,000); HEK293 GAL4-SRC3 luciferase reporter, luminescence; inhibition, % at 3.6 µM; AID 588352;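 active = inhibition above a per-campaign cutoff, the mean of all compounds plus 3 SD, cut at about 60% in these data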;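 note: 0% = DMSO-treated cells and 100% = gossypol-treated cells at 36 µM; higher means less SRC3-driven luciferase light from the GAL4 reporter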
VP16 Luc counter – counter-screen for COUP-TFII antagonists: inhibitors of VP16; HEK293 Gal4-VP16 luciferase reporter, luminescence; inhibition, % at 8.5 µM; actives 25% (n = 2,500); shares compounds with COUP-TFII inh; in the data active = inhibition above about 13%
NR2F2 inh conf – COUP-TFII (NR2F2) inhibition, confirmation assay; inhibition, % at 8.5 µM; actives 45% (n = 2,500); shares compounds with COUP-TFII inh; HEK293 NGFI-A luciferase reporter, luminescence;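 active = mean inhibition over three repeats above a set limit taken from the earlier primary screen, cut at about 38% in these data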;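 note: 100% = cells given the luciferase reporter alone without the COUP-TF2 vector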
An asterisk follows results filed as active; nt = not tested or not shown. In the library only some 0.81% were active in any assay of this set; here they are far more common.

SMILES | SRC2 inh | COUP-TFII inh | NR5A2 inv ag | SRC1 inh | NCOA3 inh | VP16 Luc counter | NR2F2 inh conf
Cc1nc2sc(C(N)=O)c(N)c2c2c1CCCC2 | 39 | 51* | 4 | 42 | 52 | 9 | 21
CCn1c2c(c(=N)c3c1CCC3)CCC2 | 32 | 12 | -10 | 8 | 9 | nt | nt
CCCC(=O)NC(c1ccccc1)c1ccc2cccnc2c1O (stereo not drawn) | 34 | 9 | 11 | 19 | 26 | nt | nt
COc1ccc(OC)c(CCNC(=O)C(C)n2nc(C)c3c(C)n(-c4ccc(C)cc4)nc3c2=O)c1 (stereo not drawn) | 20 | 73* | 54 | 6 | 32 | 18* | 73*
CCOc1ccc(CNC(=O)C2CCN(S(=O)(=O)N3CCC(C)CC3)CC2)cc1OC | -12 | 2 | 1 | 1 | -14 | nt | nt
C=CCN=C1CCCc2c1[nH]c1ccc(C)cc21 | -54 | -54 | 2 | -32 | -22 | nt | nt
Cc1csc(CNc2ncnc3ccc(-c4ccoc4)cc23)c1 | 32 | 40* | 18 | 56 | 53 | 8 | 32
COc1ccccc1NS(=O)(=O)c1ccc(C)c(C(=O)NC2CCN(Cc3ccccc3)CC2)c1 | 44 | 47* | -4 | 3 | 23 | 2 | 29
COC(=O)C(Cc1c[nH]c2ccccc12)NC(=O)c1cccc(S(=O)(=O)N2CCCCC2)c1 (stereo not drawn) | 11 | 14 | 12 | -14 | 9 | nt | nt
Cc1ccc(OCCN2CCN(c3ncnc4sc(C)c(C)c34)CC2)cc1 | 31 | 73* | 54 | 14 | 33 | -2 | 61*
C=CCNC(=S)N/N=C/c1ccc(C(F)(F)F)cc1 | 11 | 43* | 12 | 17 | 10 | -3 | 28
COc1ccccc1CNc1ncnc2sccc12 | 25 | 62* | 31 | 17 | 23 | 7 | 53*
O=C(NC1(Cc2ccccc2)CCN(CCc2cccs2)C1=O)c1ccccc1 (stereo not drawn) | -12 | -9 | -11 | -17 | -2 | nt | nt
Cc1cc(/C=C2\SC(=O)N(C)C2=O)c(C)n1-c1ccc(O)cc1 | 4 | 50* | 10 | 25 | 5 | -78 | 23
CCCCCCn1c2c(c(=N)c3c1CCC3)CCC2 | -8 | 78* | 92* | 67* | 75* | 13 | 70*
CC1=CC(=O)C(C(C)C)=C/C1=N\OS(=O)(=O)c1ccccc1 | nt | 82* | nt | nt | nt | 6 | 13
Cc1[nH]c2ccccc2c1/C=N/NC(N)=S | 3 | 14 | -1 | 2 | 2 | nt | nt
C[C@H](NC(=O)c1ccco1)C(=O)Nc1cc(S(=O)(=O)N2CCCC2)ccc1OCC(F)(F)F | 7 | 0 | 17 | -4 | 5 | nt | nt
COc1ccc(CCNc2ncnc3sccc23)cc1OC | 25 | 74* | 36 | 13 | 34 | 10 | 77*
Cc1ccc(S(=O)(=O)NCc2ccncc2)cc1C | 8 | 60* | 30 | -5 | 19 | 15* | 57*
C[C@@H]1C[C@H]2O[C@@H]2/C=C\C=C\C(=O)Cc2cc(O)cc(O)c2C(=O)O1 | 55* | 86* | nt | nt | nt | 38* | 5
S=C(NCc1ccccc1)NC1CCSc2ccccc21 (stereo not drawn) | 4 | -15 | -7 | -1 | 7 | nt | nt
CCN1CCS/C1=C\C=C\C1=[N+](CC)CCS1 | -12 | 68* | 57 | 42 | 34 | 12 | 64*
COc1cccc(/C=C2\SC(=S)N(CCC(=O)N3CCCCC3CCO)C2=O)c1 (stereo not drawn) | 17 | -6 | -15 | -10 | 15 | nt | nt
CC1Sc2ccc(S(=O)(=O)N3CCC(C(=O)Nc4ccc(Cl)cc4)CC3)cc2NC1=O (stereo not drawn) | 23 | 66* | 22 | 3 | 18 | 16* | 73*
SMILES | SRC2 inh | COUP-TFII inh | NR5A2 inv ag | SRC1 inh | NCOA3 inh | VP16 Luc counter | NR2F2 inh conf
NS(=O)(=O)c1ccc(NC(=O)COc2ccc(C(=O)c3ccc(F)cc3)cc2)cc1 | 36 | 38* | 2 | 13 | 22 | -1 | 8
CCc1ccc(C(=O)COC(=O)c2cc([N+](=O)[O-])ccc2N2CCOCC2)cc1 | -4 | 2 | 12 | 9 | 0 | nt | nt
C=CCn1c(SCc2ccc(C(=O)Nc3nccs3)cc2)nnc1-c1ccc(C)c(Cl)c1 | 22 | 40* | 0 | -4 | 19 | -12 | 21
O=S1(=O)c2c(cccc2N2CCC[C@H]2CO)O[C@@H]2CCN1C2 | -14 | -15 | nt | nt | nt | nt | nt
CC(C)CN1C(=O)C[C@@]2(C(=O)N(C)c3ccc(NC(=O)C(F)(F)F)cc32)C1c1ccccc1 (stereo partly drawn) | -20 | 3 | nt | nt | nt | nt | nt
Cc1cc(N2CCN(C(=O)Oc3ccc(-c4ccccc4)cc3)CC2)c2ccccc2n1 | 18 | 62* | nt | nt | nt | -1 | 36
Cc1cc(N2CCCC2)ccc1NC(=O)COc1cccc(C(F)(F)F)c1 | 18 | 40* | 24 | 23 | 21 | 6 | 35
COc1ccc(S(=O)(=O)N2C[C@H]3CON(C)[C@H]3C[C@H]2c2ccc(-c3cc4ccccc4o3)cc2)cc1 | 23 | 2 | -32 | -15 | 10 | nt | nt
Cc1ccc(NS(=O)(=O)c2ccc(C(=O)N3CCN(c4ncccn4)CC3)cc2)cc1 | -1 | 39* | 34 | 9 | 23 | -2 | 14
CCOC(=O)c1cnc(SCc2cccc(C)c2)nc1N | -16 | -25 | -62 | -28 | -28 | nt | nt
COc1cccc(C2=Nn3c(nnc3-c3ccccc3O)SC2)c1 | -4 | -9 | 11 | 7 | 12 | nt | nt
Cc1sc(-c2ccccn2)nc1OC(=O)c1ccc(F)cc1F | 8 | 38* | 10 | 4 | 33 | -16 | 30
O=C(COc1coc(CN2CCN(c3ccccc3F)CC2)cc1=O)NCC1CCCO1 (stereo not drawn) | 5 | -20 | -18 | 7 | -6 | nt | nt
Cc1cc(/C=N/n2cnnc2)c(C)n1-c1ccc(OCc2ccc(Cl)cc2)cc1 | 30 | 68* | 44 | 16 | 23 | 41* | 88*
CCC(=O)N1CCCC(C)(C(=O)NS(=O)(=O)c2ccccc2Cl)C1 (stereo not drawn) | 3 | 8 | -10 | 3 | -17 | nt | nt
CCCCCCn1c(=O)[nH]c2c(c1=O)CCC2 | 12 | -28 | -11 | -2 | 11 | nt | nt
FC(F)(F)c1cccc(NC(=S)N(CCCN2CCCC2)Cc2cccn2Cc2ccc(Cl)cc2)c1 | 2 | 38* | 13 | 1 | 38 | -2 | 1
Cc1nn(CC(=O)N2CCCC2)c(=O)c2cc3cc(F)ccc3n12 | 5 | 1 | 7 | 9 | 6 | nt | nt
O=[N+]([O-])c1cccc2ccc(N3CCOCC3)nc12 | 17 | -17 | 1 | -6 | -7 | nt | nt
